# Records with an inconclusive call do not appear. Unmarked numbers belong to inactive results. Activity calls are given as the source filed them. Calls follow the shape of the dose curve; as a rule, active = well fitted inhibition curve with a large enough effect; inconclusive = small, poorly fitted or top-dose-only effect; inactive = flat fitted curve, though single readings scatter.
# Biological target: Galactokinase (Homo sapiens) (UniProt P51570)
# Test: Confirmation Assay for Inhibitors of Human Galactokinase (GALK): probe SAR
# Conditions: purified GALK, Kinase-Glo ATP depletion luminescence; series mostly up to 115 µM; activity change, negative = inhibition: at the top concentration
# Excerpt: NIH Molecular Libraries Probe Production Centers Network [MLPCN] NIH Chemical Genomics Center [NCGC] MLPCN Grant: R03 MH085689-01 Assay Submitter (PI): Kent Lai (University of Utah School of Medicine, 50 N Mario Capecchi Drive, Salt Lake City, UT 84132) NCGC Assay Overview Inherited deficiency of galactose-1-phosphate uridyltransferase (GALT) can result in a potentially lethal disorder called Classic Galactosemia (OMIM 230400). Several lines of evidence indicate that an elevated level of galactose-1-phosphate (gal-1-p), the product of galactokinase (GALK), is a major, if not sole, pathogenic mechanism in patients with classic galactosemia. Therefore, finding inhibitors of GALK is a potential novel therapy for this inherent metabolic disease and is the long term goal of this project. Active compounds observed in the qHTS GALK assay (AID: 1868) were cherry picked and re-screened for validation. GALK (provided by Kent Lai) was assayed using ATP and D-(+)-Galactose (Sigma-Aldrich cat# G0750) as substrates. Promega Kinase-Glo Plus (cat# V3774) technology was used to detect the residual ATP following kinetic reaction. Briefly, the Kinase-Glo Plus contains Ultra-Glo [1] luciferase and D-luciferin which generates a bioluminescence signal from the remaining ATP. Kinase reactions with and without GALK were used as negative and positive controls together with Protein Tyrosine Phosphatase CD45 inhibitor (EMD Bioscience cat# 540215) which is shown to inhibit GALK activity.
# NCGC Assay Protocol Summary: Three uL/well of ATP-buffer solution (35 uM ATP, 20mM HEPES pH8.0, 5 mM MgCl2, 60 mM NaCl, 1 mM DTT, 0.01% BSA final concentration) was dispensed into 1536-well, assay plates (Greiner, solid white medium-binding plates) with Aurora Discovery BioRAPTR Flying Reagent Dispenser (FRD; Beckton-Dickenson). Compound and control solution (23 nL) was transferred to the assay plate using the Kalypsys 1536-pin tool apparatus. One uL/well GALK-galactose solution (5 nM GALK, 100 uM galactose, 20 mM HEPES pH8.0, 5 mM MgCl2, 60 mM NaCl, 1 mM DTT, 0.01% BSA final concentration) was then added using the FRD yielding a total kinase reaction volume of 4 uL/ well. After 1 hour of room temperature incubation, 4 uL Kinase-Glo Plus reagent was added for a final assay volume of 8 uL/well. Luminescence was detected with the ViewLux plate reader (Perkin Elmer, Waltham, MA) after 2 min incubation using a 1 sec exposure time and 2x binning.
# Sequence of Galactokinase (Homo sapiens) (P51570 whole entry, looked up): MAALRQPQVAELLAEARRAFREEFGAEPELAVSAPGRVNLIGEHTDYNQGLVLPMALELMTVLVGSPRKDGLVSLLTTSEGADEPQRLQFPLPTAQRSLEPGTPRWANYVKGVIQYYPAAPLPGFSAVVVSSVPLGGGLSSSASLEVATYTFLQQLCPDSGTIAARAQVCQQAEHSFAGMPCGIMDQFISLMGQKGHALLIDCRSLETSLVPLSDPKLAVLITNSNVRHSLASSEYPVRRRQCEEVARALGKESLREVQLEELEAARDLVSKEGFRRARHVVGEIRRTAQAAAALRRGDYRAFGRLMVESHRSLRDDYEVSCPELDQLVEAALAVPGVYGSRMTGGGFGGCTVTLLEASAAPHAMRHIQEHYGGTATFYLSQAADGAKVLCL
Structure (SMILES),"activity change, negative = inhibition [%]",Potency
CC1(C)CC(=O)C2=C(C1)NC(Nc1nc3ccccc3o1)=NC2c1cccc(F)c1 (centres undefined),-4.97,
O=C1CCCC2=C1C1(CCCC1)N=C(Nc1nc3cc(Cl)ccc3o1)N2,,6.68 µM (active)
CC1CCC2(C1)N=C(Nc1nc3ccccc3o1)NC1=C2C(=O)CCC1 (centres undefined),,11.9 µM (active)
CC1(C)CC(=O)C2=C(C1)NC(Nc1nc3ccccc3o1)=NC21CCCC1,,6.68 µM (active)
O=C1CC(c2ccccc2)CC2=C1C1(CCCCC1)N=C(Nc1nc3ccccc3o1)N2 (centres undefined),-21.5,
O=C1CCCC2=C1C(c1ccccc1Cl)N=C(Nc1nc3ccccc3o1)N2 (centres undefined),,0.595 µM (active)
O=C1CCCC2=C1C1(CCCC1)N=C(Nc1nc3cc4ccccc4cc3o1)N2,-18.8,
COc1cccc(C2N=C(Nc3nc4ccccc4o3)NC3=C2C(=O)CC(C)(C)C3)c1 (centres undefined),,37.5 µM (active)
CC1(C)CC(=O)C2=C(C1)NC(Nc1nc3ccccc3o1)=NC2c1ccccc1Cl (centres undefined),,8.41 µM (active)
O=C1CCCC2=C1[C@@]1(CCC(c3ccccc3)C1)N=C(Nc1nc3ccccc3o1)N2 (some centres undefined),-22.8,
Cc1ccc2oc(NC3=NC4(CCCC4)C4=C(CCCC4=O)N3)nc2c1,,5.95 µM (active)
CC1(C)CC(=O)C2=C(C1)NC(Nc1nc3ccccc3o1)=NC2c1cccc(O)c1 (centres undefined),,21.1 µM (active)
O=C1CCCC2=C1C1(CCC1)N=C(Nc1nc3ccccc3o1)N2,,18.8 µM (active)
Cc1ccc(C2N=C(Nc3nc4ccccc4o3)NC3=C2C(=O)CC(C)(C)C3)cc1 (centres undefined),2.65,
COc1ccccc1C1N=C(Nc2nc3ccccc3o2)NC2=C1C(=O)CC(C)(C)C2 (centres undefined),-2.26,
O=C1CCCC2=C1C1(CCCC1)N=C(Nc1nc3ccccc3n1Cc1ccccc1)N2,-7.66,
O=C1CCCC2=C1C1(CCS(=O)(=O)C1)N=C(Nc1nc3ccccc3o1)N2 (centres undefined),,6.68 µM (active)
COc1ccc(C2N=C(Nc3nc4ccccc4o3)NC3=C2C(=O)CC(C)(C)C3)cc1 (centres undefined),-22.4,
O=C1CCC2=C1C1(CCCC1)N=C(Nc1nc3ccccc3o1)N2,,11.9 µM (active)
O=C1CCCC2=C1C1(CCCCC1)N=C(Nc1nc3ccccc3o1)N2,,13.3 µM (active)
Cc1nc(Nc2nc3ccccc3o2)nc2c1C(=O)CC(C)(C)C2,-7.11,
Cn1c(NC2=NC3(CCCC3)C3=C(CCCC3=O)N2)nc2ccccc21,-25,
CC1(C)N=C(Nc2nc3ccccc3o2)NC2=C1C(=O)CCC2,,47.3 µM (active)
O=C1CCCC2=C1C1(CCSCC1)N=C(Nc1nc3ccccc3o1)N2,,1.06 µM (active)
O=C1CCCC2=C1C1(CCSC1)N=C(Nc1nc3ccccc3o1)N2 (centres undefined),,2.66 µM (active)
O=C1CCCC2=C1C(c1ccc(Cl)cc1)N=C(Nc1nc3ccccc3o1)N2 (centres undefined),-19.6,
O=C1CCC2=C1C(c1ccccc1Cl)N=C(Nc1nc3ccccc3o1)N2 (centres undefined),,11.9 µM (active)
O=C1CCCC2=C1C1(CCCC1)N=C(Nc1nc3cc(Br)ccc3o1)N2,,7.49 µM (active)
CCC1CCC2(C1)N=C(Nc1nc3ccccc3o1)NC1=C2C(=O)CCC1 (centres undefined),,inactive

# From PubChem BioAssay AID2499 (National Center for Advancing Translational Sciences (NCATS), 2010)
